# An excerpt weighted towards active compounds, which were near 10% of everything screened.
# JMJD2A Tudor: qHTS Assay for Inhibitors of JMJD2A-Tudor Domain; Potency, µM (titrated, usually from 114 µM), without a hit: top-dose activity change, negative = inhibition, most hits filed as inhibitors; AlphaScreen JMJD2A-Tudor / H3K4me3 peptide binding; actives 4.4% (n = 390,000); note: % is set by controls: 0 for no effect and ±100 for the full control effect; nearly all actives have a fitted effect of over 50% in size
# BAZ2B block: qHTS Assay for Inhibitors of BAZ2B | AlphaScreen BAZ2B-H3K14Ac peptide displacement | Potency, µM (highest dose often 114 µM), for the others: top-dose activity change, negative = inhibition, most hits filed as inhibitors | actives 4.4% (n = 360,000) | AID 504333, 2011; note: % is set by controls: 0 for no effect and ±100 for the full control effect; nearly all actives have a fitted effect of over 60% in size
#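 AlphaScreen displacement: compounds (up to 110uM) incubated 30 min at room temperature with a preformed 50 nM BAZ2B/50 nM biotinylated H3K14Ac peptide complex in PBS pH 7.4 with Tween-20. Donor and acceptor beads at 10 ug/mL final added, 20 min light-protected before reading.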
# G9a block: qHTS Assay for Inhibitors of Histone Lysine Methyltransferase G9a; Histone-lysine N-methyltransferase EHMT2 (Homo sapiens), Q96KQ7; G9a H3K9 monomethylation, AlphaScreen, 2 h; Potency, µM (top dose mostly 102 µM), without a hit: at the highest dose activity, negative = inhibition, hits mostly inhibitors; actives 8.8% (n = 350,000); note: % is set by controls: 0 for no effect and ±100 for the full control effect; nearly all actives have a fitted effect of over 75% in size
#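 AlphaScreen read-out: biotin-H3K9 peptide (500 nM) methylation by 20 nM enzyme with 20 uM SAM, 2 h at room temperature after 15 min compound preincubation; anti-monomethyl H3K9 antibody plus donor/acceptor beads, 10 min dark.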
# HP1b binding inh: HTS for Inhibitors of HP1-beta Chromodomain Interactions with Methylated Histone Tails; AlphaScreen HP1-beta / biotin-H3K9me3 peptide binding; Potency, µM (titrated, usually from 114 µM), for the others: top-dose activity change, negative = inhibition, usual class: inhibitors; actives 0.56% (n = 390,000); AID 540317, 2011; note: nearly all actives have a fitted effect of over 70% in size
#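 HP1-beta protein (50 nM final) preincubated 30 min at room temperature with biotinylated H3(1-18)K9me3 peptide (50 nM) in PBS pH 7.4, 0.01% Tween-20, then compound added for 30 min. AlphaScreen streptavidin donor/nickel chelate acceptor beads (10 ug/mL final), 30 min dark, luminescence read.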
# GLS inh: qHTS for Inhibitors of Glutaminase (GLS) | AID 624170, 2012 | Glutaminase kidney isoform, mitochondrial (Homo sapiens), O94925 | Potency, µM (top dose mostly 45.5 µM), for the others: at the highest dose activity change, negative = inhibition, actives largely listed as inhibitors | GLS enzymatic activity, qHTS titration | actives 0.21% (n = 410,000); note: % is set by controls: 0 for no effect and ±100 for the full control effect
#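 Glutamate formation by hKGA was monitored fluorometrically using coupled glutamate oxidase, HRP and Amplex Red. Substrate was added as 1 mM L-glutamine solution; incubation was 30 min at RT after an initial read.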
# Starred values were filed as active, the others as inactive; ? = inconclusive; · = no result shown; [ ] = another dose, or the depositor's remark. Calls come from the whole dose curve; as a rule, active = well fitted curve in the direction sought with a large enough effect; inconclusive = small, poorly fitted or top-dose-only effect, or another doubt; inactive = no such curve, though single readings can be large; an effect the other way counts as inactive or inconclusive. Potency is the fitted concentration of half-maximal effect.
SMILES,JMJD2A Tudor,BAZ2B block,G9a block,HP1b binding inh,GLS inh
CN1CCN(Cc2nc3ccccc3c(=O)n2Cc2nc(-c3cccc([N+](=O)[O-])c3)cs2)CC1,?,40µM*,25µM*,?,-3%
CCOc1ccccc1NC(=O)Cn1c(=O)n(CCCCC(=O)NCCCOC)c(=O)c2ccccc21,9%,79µM*,44%[59 µM],80%,-1%
CN(C)S(=O)(=O)c1ccc(-c2csc(N/N=C/c3ccco3)n2)cc1,-14%,-23%,28µM*,17%,?
COC(=O)C1(Cc2ccc3c(c2)CCC3)Cc2ccc3c(c2C1=O)CCC3 (stereo not given),62%,·,·,109%,1%
COc1cc(/C=C2/C(=O)NN(c3cccc(C)c3)C2=O)cc([N+](=O)[O-])c1O,56µM*,40µM*,35µM*,?,-29%
COCCNC(=O)c1c(C)oc2nc(C)nc(N3CCOCC3)c12,-15%,12%[57.1 µM],-3%[59 µM],12%,-5%
CCN(C(=O)CSc1nnc(Nc2cccc(C)c2C)s1)C1CCS(=O)(=O)C1 (stereo not given),-10%,-1%,-6%[59 µM],12%,14%
CCOC(=O)CN(C(=O)CSc1nnc(-c2ccncc2)n1CCCN(C)C)c1ccccc1,?,50µM*,2.8µM*,?,1%
Nc1ccc(NC(=S)Nc2ccccc2)cc1,-27%,-9%,-3%[12.7 µM],15%,5%
NS(=O)(=O)c1cccc(C(=O)OCC(=O)NC2CCCc3ccccc32)c1 (stereo not given),-2%,·,·,13%,-7%
Cc1cc(C(=O)N2CCCC(N3CCN(c4cccc(C(F)(F)F)c4)CC3)C2)c(C)o1 (stereo not given),-19%,-38%,79µM*,13%,5%
COc1cccc(CNC(=O)C2CCCN(c3nn4cc(-c5ccc(C)cc5)nc4s3)C2)c1 (stereo not given),-9%,-2%,-1%[59 µM],10%,0%
C=CCn1c(SCC(=O)N2CC(C)OC(C)C2)nnc1-c1ccncc1 (stereo not given),0%,-5%,7.9µM*,29%,4%
COc1cc(S(=O)(=O)N(Cc2cccnc2)Cc2ccco2)ccc1-n1cnnn1,28µM*,56µM*,5.6µM*,-1%,-9%
Cc1cc(=O)oc2cc(NC(=S)NCc3ccccn3)ccc12,-18%,?,40µM*,26%,9%
Fc1ccc(CN2CCN(c3ncccn3)CC2)c(F)c1,18µM*,4%,·,-24%,1%
O=c1nc2ccccc2c2n1CC(CN1CCN(c3ccccc3)CC1)N2 (stereo not given),·,·,34%[59 µM],·,·
CC1C(=O)N2CCCc3cc(NS(=O)(=O)c4ccc(F)cc4)cc1c32 (stereo not given),-13%,-2%,50µM*,-13%,16%
O=C(Cn1c(/C=C/c2ccccc2)nc2ccccc21)Nc1ccc(F)cc1,50µM*,-3%,28%[59 µM],16%,?
S=c1[nH]nc2ccc3ccccc3n12,·,·,·,·,6%
NC(=O)c1cc([N+](=O)[O-])ccc1Nc1ccccc1,-24%,4%,10%[2.33 µM],18%,6%
Cc1nc(CSc2nnc(C)s2)cs1,-2%,-10%,45µM*,59%,-2%
COc1cc2ccccc2cc1C(=O)NC(=S)Nc1cccc(C(=O)O)c1,-28%,79µM*,?,-9%,11%
CN1CCc2c(sc(/N=C/c3c[nH]c4ccccc34)c2C#N)C1,?,?,·,-35%,0%
CCCCNC(=O)C1(C)CCN1C(=O)c1cc(C)n(C(C)(C)C)n1 (stereo not given),·,·,·,·,3%
CCCOc1ccc(-c2cc(C(F)(F)F)c(C#N)c(SCCC(=O)O)n2)cc1,79µM*,?,-6%[59 µM],-17%,7%
CCOCCn1c(N2CCN(c3ccccc3)CC2)nc2c1c(=O)n(C)c(=O)n2C,-8%,-1%,-6%[12.7 µM],19%,-2%

# From PubChem BioAssay
